± gives the standard deviation of the averaged measurements.
Assays:
Conditions in all cases: concentration: 10 µM; 24 h
[1] = test system: HCC1569; assay: cell number relative to DMSO (% of DMSO); higher = more cells (less growth inhibition / toxicity)
Method in brief: (§1)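 Compounds were applied at 10 µM for 24 h at 37 °C, in triplicate, to HCC1569 and TDF cells. The cells were then fixed and stained for H1.0, and nuclei were counterstained with DAPI. Nuclear H1.0 intensity or cell number is reported relative to the plate control as a percent, taking the median of replicates. Smoothing for positional effects was applied to HCC1569 values only.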

[2] = test system: TDF; assay: as above
Method in brief: as §1

[3] = test system: TDF; assay: H1.0 immunofluorescence intensity relative to DMSO (% of DMSO); higher = stronger H1.0 induction, active = 120 or more
Method in brief: as §1

[4] = test system: HCC1569; assay: H1.0 immunofluorescence intensity relative to DMSO (% of DMSO); higher = stronger H1.0 induction, active = 140 or more
Method in brief: as §1
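Throughout, for H1.0 immunofluorescence intensity relative to DMSO: TDF is a line of transformed human dermal fibroblasts of mesenchymal origin.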
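Throughout, for cell number relative to DMSO: TDF denotes transformed human dermal fibroblasts of mesenchymal origin.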

SMILES | cell number [1] | cell number [2] | H1.0 immunofluorescence intensity [3] | H1.0 immunofluorescence intensity [4]
CN1C2CCC1CC(OC(=O)C(CO)c1ccccc1)C2 (configuration not stated) [Hyoscyamine] | 102 | 98 | 97.8 (inactive) | 94.8 (inactive)
CCC12C=CCN3CCC4(c5ccc(OC)cc5N(C)C4C(O)(C(=O)OC)C1OC(C)=O)C32 (configuration not stated) [Vindoline] | 102 | 91.6 | 91.7 (inactive) | 90.1 (inactive)
CNCCc1ccc(O)c(O)c1.Cl [N-Methyldopamine hydrochloride] | 105 | 92.2 | 95.3 (inactive) | 94 (inactive)
CNC(=O)Oc1ccc2c(c1)C1(C)CCN(C)C1N2C (single isomer, unassigned; (-)) [(-)-Physostigmine] | 98.8 | 118 | 96.7 (inactive) | 94.3 (inactive)
CCN(C)C(=O)Oc1cccc([C@H](C)N(C)C)c1.O=C(O)C(O)C(O)C(=O)O | 98.4 | 98.9 | 106 (inactive) | 96.1 (inactive)
CNC(=O)Oc1ccc2c(c1)C1(C)CCN(C)C1N2C (configuration not stated) [Physostigmine] | 104 | 104 | 102 (inactive) | 94.1 (inactive)
CC1OC(OC2CC(O)C3(CO)C4C(O)CC5(C)C(C6=CC(=O)OC6)CCC5(O)C4CCC3(O)C2)C(O)C(O)C1O (single isomer, unassigned; (-)) [(-)-Ouabain] | 49.5 ± 1.9 | 42.1 ± 1.4 | 119 (inactive) | 130 (inactive)
CCC(C(=O)O)C1OC(C(C)C(O)C(C)C(=O)C(CC)C2OC3(C=CC(O)C4(CCC(C)(C5CCC(O)(CC)C(C)O5)O4)O3)C(C)CC2C)C(C)CC1C (configuration not stated) [Narasin] | 67.3 | 84.4 | 112 (inactive) | 159 (active)
